Hits are enriched below; roughly 12% of the tested compounds scored in any of these assays.
G9a inh – inhibitors of human histone lysine methyltransferase G9a; Q96KQ7; hit rate 8.8% among 350,000; Potency, µM (series often up to 102 µM), for inactives: at the highest dose activity, negative = inhibition, actives largely listed as inhibitors; G9a H3K9 monomethylation, AlphaScreen, 2 h; further: potency means the concentration at half of the fitted maximal effect; on the % scale 0 is the no-effect control and ±100 the full control effect; nearly all actives have a fitted effect of over 75% in size
Target sequence (Q96KQ7 913-1193 limits assumed): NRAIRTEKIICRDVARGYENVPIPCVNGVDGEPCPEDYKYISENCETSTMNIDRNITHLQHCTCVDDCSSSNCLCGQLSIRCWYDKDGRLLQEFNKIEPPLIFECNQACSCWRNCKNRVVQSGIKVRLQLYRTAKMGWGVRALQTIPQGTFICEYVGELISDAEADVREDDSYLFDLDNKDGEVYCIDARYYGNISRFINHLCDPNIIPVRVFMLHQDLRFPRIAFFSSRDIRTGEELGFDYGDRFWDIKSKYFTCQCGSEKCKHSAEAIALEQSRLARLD
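G9a (20 nM) was preincubated 15 min with compound, then reacted 2 h at room temperature with 500 nM biotin-H3K9 peptide and 20 µM SAM. Monomethyl-H3K9 detected by AlphaScreen using anti-H3K9me1 antibody.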
BAZ2B block – inhibitors of human BAZ2B bromodomain; hit rate 4.4% among 360,000; Potency, µM (doses to about 114 µM), without a hit: at the top dose activity change, negative = inhibition, actives largely listed as inhibitors; Q9UIF8; AlphaScreen BAZ2B-H3K14Ac peptide displacement; further: potency means the concentration at half of the fitted maximal effect; on the % scale 0 is the no-effect control and ±100 the full control effect; nearly all actives have a fitted effect of over 60% in size
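In this displacement format the biotinylated H3(5-23) peptide acetylated at Lys14 serves as ligand at 50 nM, with BAZ2B at 50 nM in PBS pH 7.4 containing 0.01% Tween-20. Donor and acceptor beads are 10 ug/mL final.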
PI5P4K alpha inh – inhibitors of human PI5P4K alpha; P48426; PI5P4Kalpha enzyme, ADP-Glo luminescence, 60 min; stronger effect = lower value; max response, %; hit rate 1.2% among 330,000; AID 652105; active means max response of -50% or lower; inconclusive means between -30% and -50%; inactive means -30% or higher; further: value at the top dose of about 77 µM; on the % scale 0 is the no-effect control and ±100 the full control effect
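PI5P4Kalpha ADP-Glo assay; 5 microM ATP final; 60 min RT reaction; HEPES pH 7.4/EGTA/CHAPS, 5% DMSO; controls lacking substrate or enzyme; luminescent end-point.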
PLK1 PBD block – PLK1 (human) polo-box domain binding inhibition; Potency, µM, inactives show max response, negative = inhibition, hits mostly inhibitors; Plk1 PBD binding of FITC phosphopeptide, fluorescence polarization; hit rate 2.8% among 360,000; P53350; further: potency means the concentration at half of the fitted maximal effect; series mostly up to about 57 µM; on the % scale 0 is the no-effect control and ±100 the full control effect; nearly all actives have a fitted effect of over 65% in size
HP1b binding inh – inhibitors of HP1-beta chromodomain binding to methylated histone tails | AID 540317 | AlphaScreen HP1-beta / biotin-H3K9me3 peptide binding | hit rate 0.56% among 390,000 | Potency, µM (highest dose often 114 µM), for inactives: at the highest dose activity change, negative = inhibition, hits mostly inhibitors | P83916; further: potency means the concentration at half of the fitted maximal effect; nearly all actives have a fitted effect of over 70% in size
Target sequence (P83916 whole entry, looked up): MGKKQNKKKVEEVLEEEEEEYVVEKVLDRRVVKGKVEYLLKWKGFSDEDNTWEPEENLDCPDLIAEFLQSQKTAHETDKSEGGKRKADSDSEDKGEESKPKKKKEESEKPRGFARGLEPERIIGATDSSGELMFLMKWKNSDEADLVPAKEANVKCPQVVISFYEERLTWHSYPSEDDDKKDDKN
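Compound inhibition of the preformed complex between 50 nM HP1-beta and 50 nM biotinylated H3K9me3 peptide was read by AlphaScreen. Buffer was PBS pH 7.4 with 0.01% Tween-20. Incubations ran 30 min at room temperature, with 10 ug/mL donor/acceptor beads.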
JMJD2A Tudor – inhibitors of human JMJD2A Tudor domain; AID 504339; hit rate 4.4% among 390,000; AlphaScreen JMJD2A-Tudor / H3K4me3 peptide binding; O75164; Potency, µM (doses to about 114 µM), without a hit: at the top dose activity change, negative = inhibition, actives largely listed as inhibitors; further: potency means the concentration at half of the fitted maximal effect; on the % scale 0 is the no-effect control and ±100 the full control effect; nearly all actives have a fitted effect of over 50% in size
* hit, by the source's call; ? = inconclusive; . = not tested or not shown; [ ] = another dose, or the depositor's remark. Unless noted, the call rests on the fitted dose curve; in most records, active means well fitted curve in the direction sought with a large enough effect; inconclusive means small, poorly fitted or top-dose-only effect, or another doubt; inactive means no such curve, though single readings can be large; an effect the other way counts as inactive or inconclusive.

SMILES | G9a inh | BAZ2B block | PI5P4K alpha inh | PLK1 PBD block | HP1b binding inh | JMJD2A Tudor
ClC(Cl)(c1nnnn1-c1ccccc1)c1nnnn1-c1ccccc1 | 0.56µM* | 56µM* | ? | 1.9µM* | ? | 20µM*
COc1ccc(-c2cn3ccccc3n2)cc1 | 2% | -14% | -16 | -7% | 16% | -26%
C/C(=N\NC(=O)c1cc(C)nc2ccccc12)c1ccco1 | 3% | -29% | 3 | -2% | 27% | -16%
CCOC(=O)CCC(=O)O[C@H]1[C@H](O[C@@H]2[C@@H](C)[C@H](O[C@H]3C[C@@](C)(OC)[C@@H](O)[C@H](C)O3)[C@@H](C)C(=O)O[C@H](CC)[C@@](C)(O)[C@H](O)[C@@H](C)C(=O)[C@H](C)C[C@@]2(C)O)O[C@H](C)C[C@@H]1N(C)C | 17% | 9% | 0 | -10% | 37% | -12%
Cc1ccc2sc(NNC(=O)c3cc(=O)c4ccccc4o3)nc2c1C | 7.1µM* | 50µM* | ? | -16% | ? | 56µM*
O=[N+]([O-])c1nn(-c2ccc3c(c2)OCCO3)n(O)c1=NCc1ccc(F)cc1 | ? | 35µM* | 1 | -20% | ? | 35µM*
O=C1C=CC(=O)N1c1ccc(O)cc1 | 1µM* | -5% | -19 | 17µM* | ? | 40µM*
COc1cccc(/C=N\NC(C)=O)c1OC/C=C/c1ccccc1 | . | -5% | -7 | 1% | 43% | 0%
CC(C)(C)N1[C@@H](CC(=O)O)c2cc(C(F)(F)F)ccc2S1(=O)=O | . | . | -2 | 4% | 36% | -13%
CNc1nc(N/N=C/c2cc3c(cc2[N+](=O)[O-])OCO3)nc(Nc2ccccc2)n1 | -29% | ? | -68* | 1% | -4% | ?
CC1(C(=O)NS(=O)(=O)c2ccc(F)cc2F)CCN1C(=O)CCc1ccccc1 (stereo not drawn) | . | . | -7 | -10% | . | .
Cc1ccc(C(=O)CCC(=O)Nc2ncccc2O)cc1 | -47% | 79µM* | -2 | -3% | 6% | ?
Cc1ccc(NC(=O)COC(=O)c2ccc(S(=O)(=O)N3CCCC3)cc2)cc1 | -31% | -1% | 5 | 2% | 17% | -11%
Cn1c(=O)c(-c2cccc(Cl)c2)c(O)c2ccccc21 | . | . | 1 | -1% | 37% | 4%
Cc1cc2c(cc1S(=O)(=O)N1CCN(c3cccc(C(F)(F)F)c3)CC1)OCC(=O)N2 | . | ? | -4 | 21µM* | 18% | ?
COc1cc([N+](=O)[O-])ccc1NC(=O)NNC(=O)c1sccc1C | 71µM* | -19% | -2 | 3% | 37% | -11%
COc1ccc(-c2nn(-c3ccccc3)cc2C2CC(c3cccs3)=NN2C(=O)CCCC(=O)O)cc1 (stereo not drawn) | ? | 79µM* | 5 | -8% | 18% | -15%
O=C(Nc1ccc(Br)cc1F)C(NS(=O)(=O)c1cccc2nsnc12)c1ccccc1 (stereo not drawn) | ? | . | . | . | 11% | -30%
O=C(Nc1ccc2ccccc2c1)c1ccc(Cl)cc1Cl | 4% | 1% | 0 | -1% | 46% | -2%
O=S(=O)(Nc1ccc(O)c(CN2CCCCC2)c1)c1ccccc1 | 45µM* | -4% | -4 | -5% | 15% | -6%
CSC(=S)N/N=C/c1ccccc1 | -1% | 13µM* | -5 | -20% | -4% | ?
O=S1(=O)CC(N2CCC(Cc3ccccc3)CC2)CN1C1CCCCC1 (stereo not drawn) | . | . | 1 | 2% | . | .
COc1ccccc1N1CCN(S(=O)(=O)c2cc3c(cc2C)NC(=O)CO3)CC1 | 79µM* | -29% | 12 | -4% | 18% | -31%
CN(CC(=O)Nc1ccccc1C(F)(F)F)C(=O)c1ccc(N2C(=O)CCC2=O)cc1 | 0% | 12% | -2 | 7% | -15% | -16%
Cc1ccc(S(=O)(=O)N2CCCCC2)cc1NC(=O)COC(=O)CNC(=O)c1cc(Cl)cc([N+](=O)[O-])c1 | 6%[59 µM] | -30% | -13 | 4% | 5% | -19%
O=C1/C(=C/c2ccncc2)CCC/C1=C\c1ccncc1 | ? | -28% | -8 | 21µM* | 18% | -15%[11.4 µM]
CC(=O)OCC(=O)Nc1ccc(Cl)cc1Cl | 18%[59 µM] | 11% | -1 | 5% | 30% | 1%
CCOC(=O)c1cc(S(=O)(=O)NCc2ccc(OC)cc2)[nH]n1 | 13µM* | ? | . | . | 8%[57 µM] | ?
COc1ccc(C(NC(=O)CN2C(=O)NC3(CCc4ccccc43)C2=O)c2ccccc2)cc1 (stereo not drawn) | -13%[12.7 µM] | -27% | 5 | 4% | 52% | -11%
O=C(c1ccc2c(c1)OCCO2)N1CCN(c2ccccn2)CC1 | 20% | -24% | 10 | -1% | 25% | -13%
